High-throughput results (PubChem)
Sampled rows, rich in hits. Any-hit rate of the full collection: about 7.9%.
HCV inhibitor: HCV inhibition; AID 651820; Huh7.5.1 HCVcc-Cre infection, luciferase reporter, 44 h; Potency, µM (top dose mostly 41.8 µM), actives largely listed as inhibitors; actives 3.4% (n = 340,000); active = well fitted inhibition curve with a large enough effect; inconclusive = small, poorly fitted or top-dose-only effect, or another doubt; inactive = no such curve, though single readings can be large or run the other way
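Compounds are dispensed onto cells plated 4 h earlier at 1,000 per well, with HCVcc-Cre virus (about 0.5 moi) added next. Following 44 h of culture, luminescent signal is measured for 15 sec after 15 min with substrate at room temperature.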
LASV entry inh: inhibitors of Lassa virus binding or cell entry | Lassa virus pseudotype entry inhibition, cell reporter | Potency, µM (series often up to 37.9 µM), usual class: inhibitors | actives 1.2% (n = 300,000) | AID 540256; calls by dose curve; tested in HEK293 cells; also: nearly all actives have a fitted effect of over 50% in size
Marburg entry inh: inhibitors of Marburg virus binding or cell entry. Marburg virus pseudotyped entry inhibition, cell reporter. Potency, µM (doses to about 37.8 µM), usual class: inhibitors. actives 1.8% (n = 300,000). AID 540276; calls by dose curve; tested in HEK293 cells
HCMV inh: human cytomegalovirus inhibition. HFF cells, HCMV-luciferase reporter, 72 h; hits give low values. activity change, negative = inhibition, % at 57.5 µM. actives 4.5% (n = 410,000); in the data active = activity change below about -60%; inconclusive = no clear call, values can overlap the other calls; inactive = above about -39%
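Two-dose cell screen: HFF monolayers treated with compounds and infected with luciferase-expressing HCMV at 1 PFU/cell, 72 h at 37C, then lysed for luciferase measurement.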
FMDV inh: antivirals against foot and mouth disease virus; FMDV antiviral cell-based qHTS; Potency, µM (highest dose often 57.9 µM), hits mostly inhibitors; actives 1.2% (n = 410,000); AID 1159524; calls by dose curve; tested in HEK293T cells; also: read-out not given here; nearly all actives have a fitted effect of over 45% in size
Each line names hits and unclear results; the compound was inactive in the other large screens.

CCC(C(=O)Nc1cc(F)ccc1F)n1nc(C)c2c(C)n(-c3ccc(C)cc3)nc2c1=O (stereo unspecified)	HCV inhibitor 8.91µM, HCMV inh -95.3, FMDV inh inconclusive (no result: Marburg entry inh)
CC(=O)c1ccc(-c2nc3c4ccccc4ccn3c2C(C)=O)o1	LASV entry inh 1.26µM, Marburg entry inh 1µM, HCMV inh -64.7
Cc1cc(C(=O)OCC(=O)NCc2ccco2)c(C)n1-c1ccc(F)cc1	HCV inhibitor inconclusive, LASV entry inh 10µM, Marburg entry inh inconclusive, HCMV inh inconclusive, FMDV inh inconclusive
Cc1c(NC(=O)c2ccc(-c3ccc(F)cc3)o2)cccc1-c1nc2ncccc2o1	none (no result: HCV inhibitor, Marburg entry inh)
O=C(CN1CCCC1)Nc1ccccc1C(=O)c1ccccc1	none (no result: LASV entry inh, Marburg entry inh)
O=C1C=CC(=O)N1Cc1ccncc1	Marburg entry inh inconclusive
CC(C)(C)NCC(=Cc1ccccc1)C(=O)c1ccccc1	HCV inhibitor inconclusive, LASV entry inh 7.08µM, Marburg entry inh 7.94µM, HCMV inh -97.6, FMDV inh 8.91µM
CCOC(=O)N1CCC(NC(=O)CSCc2nc(-c3cccc(OC)c3)oc2C)CC1	HCV inhibitor inconclusive, Marburg entry inh inconclusive, HCMV inh -93.1, FMDV inh inconclusive
COc1ccccc1NC(=O)N(Cc1ccco1)Cc1cc2cc(C)cc(C)c2[nH]c1=O	HCV inhibitor 3.2µM, LASV entry inh inconclusive, Marburg entry inh inconclusive, FMDV inh inconclusive
COC(=O)C1=C(C)N(c2cccc(C)c2)C(=O)/C1=C\c1cccs1	HCV inhibitor inconclusive, Marburg entry inh 2.8µM, HCMV inh -99
Cc1cccc(OCCNc2ccc(C(F)(F)F)cc2[N+](=O)[O-])c1	LASV entry inh inconclusive
N#C/C(=C(/O)COC(=O)COc1cccc(Br)c1)c1nc2ccccc2[nH]1	HCMV inh -78.4 (no result: LASV entry inh, Marburg entry inh)
COc1cccc(C2(CSc3nnc(-c4cc(OC)c(OC)c(OC)c4)o3)OCCO2)c1	HCV inhibitor inconclusive, LASV entry inh 11.2µM, FMDV inh inconclusive
COc1ccc(OC)c(NC(=O)c2cc(=O)c3c(C)cc(C)cc3o2)c1	Marburg entry inh inconclusive (no result: HCV inhibitor)
CC(OC(=O)c1ccc(Cl)c(S(N)(=O)=O)c1)C(=O)NCC1CCCCC1 (stereo unspecified)	HCV inhibitor inconclusive, HCMV inh -87 (no result: LASV entry inh, Marburg entry inh)
Nc1nc(-c2ccc3ccccc3c2)cs1	Marburg entry inh inconclusive
CCOC(=O)C1C(=O)C=C(c2cccc(NS(C)(=O)=O)c2)CC1c1ccco1 (stereo unspecified)	none
CCCCNS(=O)(=O)c1ccc(S(=O)(=O)NCc2ccncc2)cc1	HCV inhibitor 10µM, HCMV inh -72.0 (no result: FMDV inh)
COc1ccc(Cl)cc1NC(=O)NC(C)C	HCV inhibitor inconclusive, HCMV inh -100.8 (no result: LASV entry inh, Marburg entry inh)
OCC1CCCN(c2nc(CN3CCCCC3)nc3scc(-c4ccccc4)c23)C1 (stereo unspecified)	HCV inhibitor inconclusive, LASV entry inh inconclusive, Marburg entry inh inconclusive, HCMV inh inconclusive
Cc1cccc(Cn2c(=O)c3c(nc4n3CCCN4Cc3ccccc3)n(C)c2=O)c1	HCV inhibitor 11.2µM, Marburg entry inh inconclusive, FMDV inh inconclusive
Cc1cccc(N(Cc2ccccc2)C(=O)CCl)c1	HCV inhibitor 4µM, Marburg entry inh inconclusive, HCMV inh -116, FMDV inh 13µM
COc1cc(-c2nc3ccc4ccccc4c3c3c2CCC3)cc(OC)c1OC	HCV inhibitor 5.6µM, FMDV inh inconclusive
CSC[C@H]1CN(Cc2ccccc2)C(=O)[C@H]1CC(=O)Nc1ccccc1	none (no result: HCV inhibitor, Marburg entry inh, HCMV inh, FMDV inh)
O=C1C2=C(Nc3ccccc3SC2c2ccc(Cl)c(Cl)c2)c2ccccc21 (stereo unspecified)	LASV entry inh inconclusive, HCMV inh -99.8 (no result: HCV inhibitor)
COc1ccc(N2CCN(C(=O)CCn3cnc4onc(-c5ccc(F)cc5)c4c3=O)CC2)cc1	none (no result: HCV inhibitor, Marburg entry inh)
Nc1c(C(=O)Nc2ccccc2Cl)c2ccccn2c1C(=O)c1ccc(Cl)cc1	none (no result: HCV inhibitor)
CSCCC(NS(=O)(=O)c1ccc(C)cc1)C(=O)N1CCN(C(C)=O)CC1 (stereo unspecified)	HCMV inh inconclusive
Cc1ccc(Cl)cc1N(C)C(=O)c1noc2c1CCCCC2	HCMV inh -64 (no result: HCV inhibitor, Marburg entry inh)
COCCOc1nc2c(c(=O)n(C)c(=O)n2C)n1Cc1cccc(OC)c1	HCV inhibitor 11µM, Marburg entry inh inconclusive, HCMV inh inconclusive, FMDV inh inconclusive
O=C(c1cc(COc2ccc(F)cc2Cl)on1)N1CCC(c2ccncc2)CC1	HCV inhibitor 12.6µM, LASV entry inh inconclusive, Marburg entry inh inconclusive, HCMV inh -67.1
CCN1CCc2nc(NC(=O)Cc3ccc4c(c3)OCCO4)sc2C1	HCV inhibitor inconclusive, Marburg entry inh inconclusive
Cc1ccc(OCCNC(=O)c2cccc(Oc3ccc(C(F)(F)F)cc3[N+](=O)[O-])c2)cc1	HCV inhibitor inconclusive, LASV entry inh inconclusive, HCMV inh -79.9, FMDV inh inconclusive
COc1ccccc1-c1nnc2sc(C3CCCCC3)nn12	LASV entry inh inconclusive, Marburg entry inh inconclusive, HCMV inh inconclusive, FMDV inh inconclusive
